Our source for the binding signal values is paper PMC7862700, “An all-to-all approach to the identification of sequence-specific readers for epigenetic DNA modifications on cytosine”.

Common to all, as to test: DAPPL (digital affinity profiling via proximity ligation, sequencing); 10 mM Tris-HCl pH 7.5, 50 mM NaCl, 1 mM DTT, 4% glycerol, room temperature, 30 min; GST-TFs on glutathione beads, 16-mer random dsDNA library, 0.1% formaldehyde crosslink after washing; high values mean tight binding
Conditions in all cases: protein: recombinant; tags: N-terminal GST; dsDNA, one strand shown

One experiment deals with T1, ELK1 (Homo sapiens, UniProt P19419 1-428).
T1 sequence: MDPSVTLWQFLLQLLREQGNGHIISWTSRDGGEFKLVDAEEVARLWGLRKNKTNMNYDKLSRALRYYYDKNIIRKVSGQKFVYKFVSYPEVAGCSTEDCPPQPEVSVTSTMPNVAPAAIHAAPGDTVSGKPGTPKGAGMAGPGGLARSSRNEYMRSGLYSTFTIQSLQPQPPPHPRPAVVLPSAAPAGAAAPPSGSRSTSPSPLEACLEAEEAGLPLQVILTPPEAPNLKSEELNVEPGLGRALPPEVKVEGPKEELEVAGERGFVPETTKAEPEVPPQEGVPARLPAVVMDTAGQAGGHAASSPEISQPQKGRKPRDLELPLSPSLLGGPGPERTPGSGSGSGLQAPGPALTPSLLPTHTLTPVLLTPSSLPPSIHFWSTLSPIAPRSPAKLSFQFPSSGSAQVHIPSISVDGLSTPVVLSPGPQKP
Put shortly: (§1)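 Each value of binding signal is a hexamer's read frequency for a factor divided by the same hexamer's frequency in the tag-only sample. Barcoded, bead-captured GST fusions of human transcription factors made in yeast were pooled with that sample and incubated with 200 nmole of a random double-stranded 16-mer DNA library in Tris/NaCl/DTT/glycerol buffer at room temperature for 30 min. Washing, 0.1% formaldehyde crosslinking, proximity ligation, PCR and Illumina NextSeq500 sequencing followed.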

Another experiment concerns the target T2, GABPA (Homo sapiens, UniProt Q06546 1-454).
T2 sequence: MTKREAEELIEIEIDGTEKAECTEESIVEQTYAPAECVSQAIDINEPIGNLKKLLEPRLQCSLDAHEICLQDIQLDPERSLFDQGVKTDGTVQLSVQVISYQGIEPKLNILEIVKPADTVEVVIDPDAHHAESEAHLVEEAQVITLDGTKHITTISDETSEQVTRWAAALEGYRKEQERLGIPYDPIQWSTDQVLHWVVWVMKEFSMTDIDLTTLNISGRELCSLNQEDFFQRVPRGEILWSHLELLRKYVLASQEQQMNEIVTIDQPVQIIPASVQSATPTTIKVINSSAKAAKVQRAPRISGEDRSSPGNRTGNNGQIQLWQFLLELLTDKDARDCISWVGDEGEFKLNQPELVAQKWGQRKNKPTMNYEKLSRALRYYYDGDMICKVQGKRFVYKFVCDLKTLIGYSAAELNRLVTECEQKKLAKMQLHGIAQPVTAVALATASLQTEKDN
The procedure, abridged: as §1

The next experiment addresses T3, ERG (Homo sapiens, UniProt P11308 1-479).
T3 sequence: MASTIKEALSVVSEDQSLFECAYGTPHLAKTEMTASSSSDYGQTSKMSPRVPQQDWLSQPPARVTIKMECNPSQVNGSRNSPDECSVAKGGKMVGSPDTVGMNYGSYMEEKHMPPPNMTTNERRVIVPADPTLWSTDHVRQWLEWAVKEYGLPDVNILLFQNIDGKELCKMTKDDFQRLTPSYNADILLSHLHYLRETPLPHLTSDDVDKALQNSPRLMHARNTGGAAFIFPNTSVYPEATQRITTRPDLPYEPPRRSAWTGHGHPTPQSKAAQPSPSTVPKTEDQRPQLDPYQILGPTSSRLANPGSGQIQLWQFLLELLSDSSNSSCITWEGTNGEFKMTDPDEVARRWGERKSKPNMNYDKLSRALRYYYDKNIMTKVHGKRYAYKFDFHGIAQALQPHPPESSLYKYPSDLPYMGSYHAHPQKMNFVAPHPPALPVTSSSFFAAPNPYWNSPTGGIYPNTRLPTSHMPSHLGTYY
Put shortly:
as §1

Another experiment concerns the target ETV5 (Homo sapiens, UniProt P41161 1-510). Put shortly:
as §1

The next experiment deals with T4, SPIC (Homo sapiens, UniProt Q8N5J4 1-248).
T4 sequence: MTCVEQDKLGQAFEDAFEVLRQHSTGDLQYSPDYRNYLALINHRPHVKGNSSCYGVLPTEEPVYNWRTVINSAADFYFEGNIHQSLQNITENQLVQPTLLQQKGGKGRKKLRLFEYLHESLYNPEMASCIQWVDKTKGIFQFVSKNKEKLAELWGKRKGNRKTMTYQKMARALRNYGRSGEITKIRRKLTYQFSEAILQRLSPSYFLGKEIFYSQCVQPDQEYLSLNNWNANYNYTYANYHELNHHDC
Put shortly: as §1

In the next experiment the target is ELF4 (Homo sapiens, UniProt Q99607 1-663). The procedure, abridged:
as §1

Another experiment has as its target T5, ELK4 (Homo sapiens, UniProt P28324-2 1-405).
T5 sequence: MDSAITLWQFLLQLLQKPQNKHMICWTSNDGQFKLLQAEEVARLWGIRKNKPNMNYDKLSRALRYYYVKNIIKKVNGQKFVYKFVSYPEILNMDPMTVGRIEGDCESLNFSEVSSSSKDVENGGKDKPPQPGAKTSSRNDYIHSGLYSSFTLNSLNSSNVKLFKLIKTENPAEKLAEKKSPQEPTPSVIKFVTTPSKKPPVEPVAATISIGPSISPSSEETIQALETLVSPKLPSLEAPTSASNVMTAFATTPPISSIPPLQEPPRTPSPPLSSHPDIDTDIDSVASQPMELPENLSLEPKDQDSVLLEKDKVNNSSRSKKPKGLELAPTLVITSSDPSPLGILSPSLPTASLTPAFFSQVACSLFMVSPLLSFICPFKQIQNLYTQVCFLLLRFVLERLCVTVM
The procedure, abridged:
as §1

For another experiment, the target named is ETV1 (Homo sapiens, UniProt P50549 1-477). The procedure, abridged:
as §1

The next experiment concerns the target T6, ETS2 (Homo sapiens, UniProt P15036 1-469).
T6 sequence: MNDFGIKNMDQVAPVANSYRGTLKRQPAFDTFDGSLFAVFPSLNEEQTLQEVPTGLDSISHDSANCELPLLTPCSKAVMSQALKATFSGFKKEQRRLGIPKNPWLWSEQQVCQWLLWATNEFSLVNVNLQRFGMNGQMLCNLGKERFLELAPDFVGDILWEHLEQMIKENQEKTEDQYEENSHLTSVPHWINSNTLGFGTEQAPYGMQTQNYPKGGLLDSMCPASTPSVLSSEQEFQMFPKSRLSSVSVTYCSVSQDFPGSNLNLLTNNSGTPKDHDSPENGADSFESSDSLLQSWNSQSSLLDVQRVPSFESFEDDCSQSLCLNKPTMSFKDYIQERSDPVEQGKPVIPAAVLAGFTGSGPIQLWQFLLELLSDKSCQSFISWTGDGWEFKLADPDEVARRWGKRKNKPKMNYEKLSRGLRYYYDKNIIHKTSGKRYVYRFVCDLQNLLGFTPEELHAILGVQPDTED
The procedure, abridged: as §1

For the next experiment, the target named is T7, SPDEF (Homo sapiens, UniProt O95238 1-335).
T7 sequence: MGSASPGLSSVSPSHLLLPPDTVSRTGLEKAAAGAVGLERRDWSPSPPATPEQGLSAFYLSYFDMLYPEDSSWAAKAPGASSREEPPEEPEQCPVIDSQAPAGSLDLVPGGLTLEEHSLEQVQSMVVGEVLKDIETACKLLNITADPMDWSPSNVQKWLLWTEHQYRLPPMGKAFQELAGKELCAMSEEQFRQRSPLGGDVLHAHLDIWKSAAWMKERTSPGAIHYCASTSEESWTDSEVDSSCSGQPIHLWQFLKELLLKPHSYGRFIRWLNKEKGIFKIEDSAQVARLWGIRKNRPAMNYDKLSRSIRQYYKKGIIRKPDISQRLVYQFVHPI
The procedure, abridged:
as §1

The next experiment deals with T8, ETV7 (Homo sapiens, UniProt Q9Y603 1-341).
T8 sequence: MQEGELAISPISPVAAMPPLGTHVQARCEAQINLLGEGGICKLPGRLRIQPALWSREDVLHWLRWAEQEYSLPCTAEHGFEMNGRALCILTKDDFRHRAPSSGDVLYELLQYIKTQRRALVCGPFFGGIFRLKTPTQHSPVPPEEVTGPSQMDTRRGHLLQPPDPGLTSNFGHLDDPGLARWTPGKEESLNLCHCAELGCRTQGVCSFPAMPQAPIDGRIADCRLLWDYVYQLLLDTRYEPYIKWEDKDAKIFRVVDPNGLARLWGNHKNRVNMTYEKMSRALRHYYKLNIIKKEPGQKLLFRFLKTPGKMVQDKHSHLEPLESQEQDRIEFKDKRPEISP
The procedure, abridged: as §1

For a further experiment, the target named is T9, ETV3 (Homo sapiens, UniProt P41162-2 1-143).
T9 sequence: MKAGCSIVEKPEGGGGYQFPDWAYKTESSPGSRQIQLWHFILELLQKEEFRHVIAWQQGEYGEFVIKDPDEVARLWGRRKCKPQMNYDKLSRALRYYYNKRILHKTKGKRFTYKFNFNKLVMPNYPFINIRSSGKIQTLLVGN
Put shortly: as §1

Another experiment addresses ETV6 (Homo sapiens, UniProt P41212 1-452). Put shortly: as §1

ETV6, sequence (P41212 whole entry): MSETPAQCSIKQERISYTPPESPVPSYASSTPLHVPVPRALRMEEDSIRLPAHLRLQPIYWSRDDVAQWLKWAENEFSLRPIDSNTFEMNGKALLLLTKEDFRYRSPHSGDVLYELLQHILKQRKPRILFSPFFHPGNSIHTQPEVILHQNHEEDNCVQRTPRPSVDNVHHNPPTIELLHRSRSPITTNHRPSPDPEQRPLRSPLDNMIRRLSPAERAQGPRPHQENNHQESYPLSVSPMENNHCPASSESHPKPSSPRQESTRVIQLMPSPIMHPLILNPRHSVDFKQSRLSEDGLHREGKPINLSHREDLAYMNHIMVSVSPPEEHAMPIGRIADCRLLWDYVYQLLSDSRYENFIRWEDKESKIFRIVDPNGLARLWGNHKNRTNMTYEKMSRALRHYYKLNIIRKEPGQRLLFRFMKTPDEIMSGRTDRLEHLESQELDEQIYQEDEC
ELF4, sequence (Q99607 whole entry): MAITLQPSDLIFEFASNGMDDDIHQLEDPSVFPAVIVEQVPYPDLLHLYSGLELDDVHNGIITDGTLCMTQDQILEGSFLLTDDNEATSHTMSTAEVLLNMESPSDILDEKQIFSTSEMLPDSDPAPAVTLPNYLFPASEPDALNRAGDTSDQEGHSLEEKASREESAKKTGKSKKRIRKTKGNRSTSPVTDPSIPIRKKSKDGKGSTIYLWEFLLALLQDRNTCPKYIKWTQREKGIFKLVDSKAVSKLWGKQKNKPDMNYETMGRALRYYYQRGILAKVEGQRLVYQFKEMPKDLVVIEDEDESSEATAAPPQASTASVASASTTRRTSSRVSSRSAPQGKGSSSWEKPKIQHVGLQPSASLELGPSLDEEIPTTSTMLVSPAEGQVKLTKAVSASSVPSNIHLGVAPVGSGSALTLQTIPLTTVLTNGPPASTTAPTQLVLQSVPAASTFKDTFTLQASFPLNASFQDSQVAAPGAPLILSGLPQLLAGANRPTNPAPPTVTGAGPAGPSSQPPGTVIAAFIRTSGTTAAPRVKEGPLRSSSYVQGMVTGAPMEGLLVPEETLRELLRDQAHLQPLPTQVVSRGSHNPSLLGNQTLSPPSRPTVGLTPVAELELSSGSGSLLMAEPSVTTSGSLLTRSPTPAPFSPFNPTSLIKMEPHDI
ETV1, sequence (P50549 whole entry): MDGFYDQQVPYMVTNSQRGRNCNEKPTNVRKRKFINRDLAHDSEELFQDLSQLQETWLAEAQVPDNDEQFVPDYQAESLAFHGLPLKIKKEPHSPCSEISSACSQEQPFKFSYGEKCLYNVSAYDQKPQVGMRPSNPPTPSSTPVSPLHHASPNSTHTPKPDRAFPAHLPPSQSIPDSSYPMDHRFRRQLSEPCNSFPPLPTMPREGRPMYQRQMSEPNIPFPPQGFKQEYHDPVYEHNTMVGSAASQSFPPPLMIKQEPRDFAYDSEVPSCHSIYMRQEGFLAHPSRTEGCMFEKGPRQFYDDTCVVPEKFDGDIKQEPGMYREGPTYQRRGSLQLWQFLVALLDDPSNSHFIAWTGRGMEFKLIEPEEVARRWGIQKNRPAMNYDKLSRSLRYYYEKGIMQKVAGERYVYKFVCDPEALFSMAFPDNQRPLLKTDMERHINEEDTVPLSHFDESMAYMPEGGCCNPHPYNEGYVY
ETV5, sequence (P41161 whole entry): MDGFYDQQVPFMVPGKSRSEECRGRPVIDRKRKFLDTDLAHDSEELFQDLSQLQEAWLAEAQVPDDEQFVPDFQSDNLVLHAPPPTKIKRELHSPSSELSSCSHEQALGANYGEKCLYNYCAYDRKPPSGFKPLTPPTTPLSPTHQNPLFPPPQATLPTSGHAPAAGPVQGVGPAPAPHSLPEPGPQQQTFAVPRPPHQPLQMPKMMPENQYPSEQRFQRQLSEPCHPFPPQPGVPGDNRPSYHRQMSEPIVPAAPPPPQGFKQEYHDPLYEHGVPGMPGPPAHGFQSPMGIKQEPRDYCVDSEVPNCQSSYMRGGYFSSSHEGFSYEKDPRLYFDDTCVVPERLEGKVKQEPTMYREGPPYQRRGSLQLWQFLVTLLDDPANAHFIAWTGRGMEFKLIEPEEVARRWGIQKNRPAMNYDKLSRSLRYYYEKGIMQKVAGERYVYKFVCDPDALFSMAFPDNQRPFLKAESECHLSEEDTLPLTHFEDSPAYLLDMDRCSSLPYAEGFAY

Consider GAAGCC, for which the binding signal is 1.06 fold enrichment (6-mer frequency, TF over GST control) with ELK1; 1 fold enrichment (6-mer frequency, TF over GST control) with GABPA; 1.08 fold enrichment (6-mer frequency, TF over GST control) in the experiment with ERG; 1.07 fold enrichment (6-mer frequency, TF over GST control) with ETV5; 1 fold enrichment (6-mer frequency, TF over GST control) with SPIC; 1.04 fold enrichment (6-mer frequency, TF over GST control) with ELF4. Moreover, the binding signal in the experiment with ELK4 was 1.01 fold enrichment (6-mer frequency, TF over GST control); with ETV1 it was 1.04 fold enrichment (6-mer frequency, TF over GST control); with ETS2, 1.01 fold enrichment (6-mer frequency, TF over GST control); with SPDEF, 1.01 fold enrichment (6-mer frequency, TF over GST control); in the experiment with ETV7 it was 1.12 fold enrichment (6-mer frequency, TF over GST control); with ETV3 it was 1 fold enrichment (6-mer frequency, TF over GST control). In addition, in the experiment with ETV6, the binding signal is 1.09 fold enrichment (6-mer frequency, TF over GST control).
